Among the data in PubChem BioAssay AID1259312 (Keith Lab, Institute of Cancer Science, University of …, 2017) are fold change values, retold here.

Screen size: about 4,500 compounds; about 200 (4.4%) were called active.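 The calls were made as follows: active = cell survival measured by absorbance rises more than 2.5-fold over infected cells without compound; inactive = the rest.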 What follows is part of a selection rich in actives, with near analogues and random picks from the rest.

The test in a line: survival after telomere uncapping, modulators, primary screen, cell-based (AID 1259312).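 Also: virus expresses mutant telomerase RNA that uncaps telomeres and kills cells; compound added 2 days after infection so exposure lasts 3 days.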 The note with it: HCT116 + Ad-hTR-mut, MTT, 5 d; at 10 µM, hits give high values.
Consider `Oc1c(Br)cc(Br)cc1C=Nc1ccc(Cl)cc1Cl`, for which the fold change entry is “active”.

Regarding `NNC(=O)Cn1c2ccccc2c(=O)c2ccccc21`, the fold change was 1.47 (inactive).

Take `O=S(=O)(Oc1ccc(N=Cc2cccs2)cc1)c1ccc(Cl)cc1`: the fold change was 2.24 (inactive).

In the case of `COc1ccc(OC)c(N=Cc2cc(Br)ccc2O)c1`, the fold change entry is “active”.

Take `COc1cccc2c(C)nc(N=C(N)N)nc12`: the fold change is 1.65 (inactive).

With `NCc1cc(C(F)(F)F)cc(C(F)(F)F)c1`, the fold change was -1.11 (inactive).

Consider `O=S(=O)(Nc1cc(Cl)c(Cl)cc1Cl)c1ccc(Cl)cc1`, for which the fold change is 3.01 (active).

For the compound `CN(C(=O)CSC(=S)N1CCCC1)c1ccccc1`, the fold change was 1.5 (inactive).

In the case of `CC(C)c1ccc(C2[C@H]3CN(C)CC=C3C(C#N)=C(N)C2(C#N)C#N)cc1` (stereo partly specified), the fold change is 2.14 (inactive).

`CCCCc1ccc(-c2c(C#N)c(N)nc3c2CCCCCC3)s1`: the fold change is -4.8 (inactive).

As for `CSc1nc2ccccc2n1Cc1ccccc1Cl`, the fold change is 1.29 (inactive).

`COCc1[nH]nc2c1C1(CCN(C)CC1)C(C#N)=C(N)O2`: the fold change was -1.21 (inactive).

Turning to `O=C(Cc1cccs1)NCCN1CCOCC1`, the fold change is -1.05 (inactive).

As to `Cc1cc(NS(=O)(=O)c2ccc(N)cc2)no1`, the fold change is -1.35 (inactive).

`CCOc1ccc2c(c1)-c1c(ssc1=S)C(C)(C)N2`: the fold change was 5.41 (active).

With `O=C1NC(=S)S/C1=C\c1ccsc1`, the fold change was -1 (inactive).

As to `COc1ccc(-c2coc3ccc(OC4OC(COC(C)=O)C(OC(C)=O)C(OC(C)=O)C4OC(C)=O)c(OC(C)=O)c3c2=O)cc1` (stereo unspecified), the fold change is -1.42 (inactive).

Regarding `CCNCCNc1ccc([N+](=O)[O-])cc1Cl`, the fold change was 1.86 (inactive).

Take `O=S(=O)(O)c1ccc(-c2nnc(-c3ccccn3)nc2-c2ccc(S(=O)(=O)O)o2)o1`: the fold change is -1.16 (inactive).

On to `O=C(O)CC1CCCCO1` (stereo unspecified), for which the fold change is -1.75 (inactive).

For `c1ccc2c(c1)[nH]c1nc3nnnn3nc12`, the fold change result is “active”.

Consider `O=C(O)CCCCCn1c(O)c(C2=c3cc(Br)ccc3=NC2=O)sc1=S`, for which the fold change entry was “inactive”.

For the compound `CCCCCCCCCCCC(=O)Nc1nccs1`, the fold change was -1.36 (inactive).

Take `CCCN1CC2=C(OC(N)=C(C#N)C2c2ccc(SC)cc2)/C(=C/c2ccc(SC)cc2)C1` (stereo unspecified): the fold change was 5.06 (active).

For `Nc1ccc(S(=O)(=O)Nc2ccc(Cl)nn2)cc1`, the fold change is 2.5 (active).

`CCOC(=O)Cc1csc(N)n1`: the fold change is 1.75 (inactive).

Consider `CCOC(=O)c1c(NC(=O)c2ccco2)sc(C(=O)N2CCCC2)c1C`, for which the fold change was -2.09 (inactive).

As to `Oc1ccc2ccccc2c1/C=N/c1ccccn1`, the fold change result was “active”.

In the case of `Cc1ccc(S(=O)(=O)NC2CCCC2)cc1`, the fold change was -1.31 (inactive).

For `Oc1ccc2ccccc2c1N=Nc1ccccc1`, the fold change result is “inactive”.

Consider `O=C1C=CC(=C(c2ccc(O)c(O)c2)c2ccccc2S(=O)(=O)O)C=C1O`, for which the fold change is 1.05 (inactive).

`N=C(N)SCc1ccc(Cl)cc1`: the fold change was 2.73 (active).

`Fc1ccc(-c2csc(N3CCN(CCCN4c5ccccc5Sc5ccc(C(F)(F)F)cc54)CC3)n2)cc1`: the fold change is 1.16 (inactive).

With `CCc1sc(C(C2C(=O)CC(C)(C)CC2=O)C2C(=O)CC(C)(C)CC2=O)cc1[N+](=O)[O-]`, the fold change was 3.11 (active).

As to `N#Cc1cnn2cc([N+](=O)[O-])cnc12`, the fold change was -1.15 (inactive).

Consider `Nc1cccc(S(=O)(=O)N2CCCC2)c1`, for which the fold change is -1.08 (inactive).

Consider `N#Cc1c(N)nc2c(c1-c1cccc(Br)c1)CCCCCC2`, for which the fold change was -1.03 (inactive).

`NCC12CC3CC(CC(C3)C1)C2`: the fold change was -1.38 (inactive).

Consider `c1ccc2c(c1)nnn2CN1CCN(c2ccc3c(c2)OCO3)CC1`, for which the fold change is -1.48 (inactive).

As to `O=C(N=Nc1c(O)[nH]c2ccccc12)c1cc(-c2ccco2)[nH]n1`, the fold change entry was “inactive”.

`COc1ccc(C2C=COc3n[nH]c(-c4ccccc4)c32)cc1OC` (stereo unspecified): the fold change was 2.04 (inactive).

In the case of `O/N=C(\c1ccccc1)C(O)c1ccccc1` (stereo unspecified), the fold change was -1.85 (inactive).

For `O=[N+]([O-])c1cc(Br)cc(C=NCCCCCCN=Cc2cc(Br)cc([N+](=O)[O-])c2O)c1O`, the fold change entry is “inactive”.

Turning to `CC(=O)Nc1sc2c(c1C#N)CCCC2`, the fold change is 1.19 (inactive).

As for `CC1(C)Nc2ccccc2-c2c1ssc2=S`, the fold change was 4.78 (active).

On to `O=C(O)COc1ccc(Br)cc1/C=C1/NC(=O)NC1=O`, for which the fold change is 1.24 (inactive).

Turning to `O=C1Oc2ccccc2C2Oc3c(c(=O)oc4ccccc34)C3(C(=O)Nc4ccccc43)C12` (stereo unspecified), the fold change was -1.57 (inactive).

As to `CC(C)OC(=O)/C(C#N)=C\c1cccn1C`, the fold change is -3.04 (inactive).

As to `O=[N+]([O-])c1cc(CN2CCCC2)c2cccnc2c1O`, the fold change is 3.06 (active).

As for `COc1cc(CSC(=N)N)c([N+](=O)[O-])cc1OC`, the fold change was -1.68 (inactive).

As to `NCCCNc1ccc([N+](=O)[O-])cc1Cl`, the fold change is 1.09 (inactive).

As to `O=C(CSc1nc2ccccc2nc1SCC(=O)N1CCCCC1)N1CCCCC1`, the fold change was -1.94 (inactive).

With `CC(C)(C)[Si](C)(C)N1C(=O)C[C@H]1C(=O)O`, the fold change is 1.19 (inactive).

As to `Oc1ccc(Br)c(C=Nc2ccc(-c3ccc(N=Cc4cc(Br)ccc4O)cc3)cc2)c1`, the fold change result is “active”.

`O=C1Nc2ccccc2C1=Nc1cccc(Cl)c1`: the fold change entry was “inactive”.

Consider `Cc1cccc2c1N(C(=O)c1ccc(-c3ccccc3)cc1)C(C)(C)c1ssc(=S)c1-2`, for which the fold change is -1.16 (inactive).

For `NNc1cc(Cl)ccc1[N+](=O)[O-]`, the fold change was 3.68 (active).

Consider `COc1ccc(OC)c(N=Cc2cc(Cl)cc(Cl)c2O)c1`, for which the fold change result was “inactive”.

Take `O=c1[nH]nc(C[N+](=O)[O-])c2ccccc12`: the fold change was 1.05 (inactive).

As to `Cc1c(C(C)C)c(=O)n(-c2ccc(S(=O)(=O)NC3CC3)cc2)n1C`, the fold change is -2.25 (inactive).

Turning to `CC(=O)OC1CCC2(C)C(=CCC3C2CCC2(C)C(C(C)O)CCC32)C1` (stereo unspecified), the fold change was 3.23 (active).

Consider `COc1ccc(OC)c(NS(=O)(=O)c2cc(Cl)ccc2Cl)c1`, for which the fold change is 1.1 (inactive).

As for `CC(C)NC(=O)CC(=O)NN=C1CCCC1`, the fold change is 1.85 (inactive).

Regarding `O=S(=O)(Nc1cccnc1)c1cc(Cl)ccc1Cl`, the fold change was 1.16 (inactive).

Take `NNC(=O)C(=O)Nc1nccs1`: the fold change was -2.19 (inactive).

Consider `O=c1[nH]c(=O)n(-c2ccccc2)c(O)c1/C=C1\C=Nc2ccccc21`, for which the fold change entry was “inactive”.

In the case of `NC(=O)c1cc2ccccc2o1`, the fold change was 2.76 (active).

For `O=[N+]([O-])c1ccc(N=Cc2cc(Br)cc(Br)c2O)cc1`, the fold change entry was “active”.

Take `O=S(=O)(c1ccc(NC(=S)Nc2ccccc2)cc1)N1CCCCC1`: the fold change was -2.08 (inactive).

For the compound `Fc1ccc(-c2cnc3ccccc3n2)cc1`, the fold change is -2.09 (inactive).

Consider `Cc1cc(NC(=O)c2n[nH]c(=O)c3ccccc23)no1`, for which the fold change is -1.69 (inactive).

`COc1ccc(-c2nc3sc(-c4ccc(OC)c(OC)c4)nc3s2)cc1OC`: the fold change is -4.78 (inactive).

In the case of `O=C(c1ccc2[nH]c(=O)oc2c1)c1ccc2[nH]c(=O)oc2c1`, the fold change was 1.41 (inactive).

With `CC(=O)OC1CCC2(C)C(=CCC3C2CC[C@]2(C)C(C(C)=O)CCC32)C1` (stereo partly specified), the fold change was 1.32 (inactive).

As for `Cn1c(=O)c2c(nc(NCCOc3ccc(Cl)cc3)n2C)n(C)c1=O`, the fold change is 1.16 (inactive).

Turning to `N#CC1=C(N)Oc2[nH]c(=O)[nH]c(=O)c2C1c1cccnc1` (stereo unspecified), the fold change was 1.23 (inactive).

For the compound `S=c1[nH]nc(COc2cccc3ccccc23)n1-c1ccccc1`, the fold change is 3 (active).

For `NNC(=O)c1cccc(C(=O)NN)n1`, the fold change was 2.7 (active).

As for `O=c1[nH]c2cc(NCCCO)c([N+](=O)[O-])cc2[nH]1`, the fold change was -1.46 (inactive).

Take `O=[N+]([O-])c1ccc(C=NC2CCCc3c2[nH]c2ccc(Br)cc32)cc1` (stereo unspecified): the fold change is 1.22 (inactive).

In the case of `COc1ccc(CC2=CN(C)CC3=C2OC(N)=C(C#N)C3c2ccc(OC)c(OC)c2)cc1OC` (stereo unspecified), the fold change is -1.28 (inactive).

`COc1ccc(N2C(=O)/C(=C\N3CCN(C)CC3)SC2=S)cc1`: the fold change is -1.11 (inactive).

With `O=[N+]([O-])c1cc(Br)cc(C=Nc2ccc(N=Cc3cc(Br)cc([N+](=O)[O-])c3O)cc2)c1O`, the fold change result is “inactive”.

Take `O=C1C=CC(=O)N1c1cc(Cl)cc(Cl)c1`: the fold change was -1.38 (inactive).

`CCCCC(CC)C(=O)N(CC#N)CC#N` (stereo unspecified): the fold change is -1.13 (inactive).

Regarding `CN1C(=O)COc2ccc(S(=O)(=O)N3CCOCC3)cc21`, the fold change was -1.01 (inactive).

With `CC(C)N1C=C(Cc2ccc(F)cc2)C2=C(C1)C(c1ccc(F)cc1)C(C#N)=C(N)O2` (stereo unspecified), the fold change is 1.45 (inactive).

As for `CC12CC3CC(C)(C1)CC(CC(=O)N1CCN(S(C)(=O)=O)CC1)(C3)C2`, the fold change is 1.25 (inactive).

Regarding `O=C(O)CCCn1c(O)c(/C=C2/C=c3ccccc3=NC2=O)sc1=S`, the fold change entry was “active”.

In the case of `CNC(=S)Nc1ccccc1`, the fold change is -1.89 (inactive).

`CC(C)(C)c1ccc(-c2nn(CN3CCC(c4ccccc4)C3)c(=S)n2-c2ccccc2)cc1` (stereo unspecified): the fold change is -1.84 (inactive).

Turning to `CCCOC(=O)C1=C(C)NC2=C(C(=O)CC(C)(C)C2)C1c1ccc(C)o1` (stereo unspecified), the fold change was -1.43 (inactive).

`O=C1CCCN1c1ccc(S(=O)(=O)Cl)cc1`: the fold change was 1.34 (inactive).

Regarding `O=C(NC1CCCCCC1)C1CC1`, the fold change was -2.47 (inactive).

Turning to `O=C1c2ccc(Br)cc2C(=O)N1CNc1ccc(Br)cc1`, the fold change was 2.94 (active).

In the case of `CN1CCC2(CC1)C(C#N)=C(O)NC1=C2C(=O)CC(C)(C)C1`, the fold change was -1.33 (inactive).

Take `CN1C(=O)/C(=C2\SC(=S)N(CCS(=O)(=O)O)C2=O)c2ccccc21`: the fold change was 4.3 (active).

Regarding `NC(=O)CSc1cccc2cccnc12`, the fold change is -2.76 (inactive).

As for `O=c1[nH]c(O)c(C=Nc2ccccc2Br)c(=O)[nH]1`, the fold change result is “inactive”.

Take `Oc1c(Br)cc(Br)cc1C=Nc1cc(Cl)ccc1Cl`: the fold change entry was “inactive”.

For the compound `Cn1c(=O)n(C)c2cc(S(=O)(=O)N3CCCCC3)ccc21`, the fold change is -4.28 (inactive).

With `CC1Oc2ccc(S(=O)(=O)NCCCn3ccnc3)cc2NC1=O` (stereo unspecified), the fold change is 1.47 (inactive).

On to `O=C(NCCOC(=O)Nc1ccc(Cl)c(Cl)c1)Nc1ccc(Cl)c(Cl)c1`, for which the fold change was -1.04 (inactive).

For `COc1cc2c(cc1N=Cc1cc(Br)ccc1O)oc1ccccc12`, the fold change entry was “inactive”.

For `Brc1ccc(C(Br)C(Br)c2ccccc2Br)cc1` (stereo unspecified), the fold change is -2.96 (inactive).

Take `CC(=O)Nc1ccc2nc(SCC(=O)Nc3nccs3)sc2c1`: the fold change is -1.04 (inactive).

`Clc1ccc(-c2nnc(SCc3ccccc3)o2)c(Cl)c1`: the fold change was 2.08 (inactive).

As for `CC(Nc1cc(Cl)ccc1[N+](=O)[O-])C12CC3CC(CC(C3)C1)C2` (stereo unspecified), the fold change was -1.01 (inactive).

Turning to `CCOC(=O)c1ccc(C2C(C#N)=C(N)Oc3cc(C)oc(=O)c32)o1` (stereo unspecified), the fold change was -1.07 (inactive).

For `CCOC(=O)c1cnn2cc(-c3[nH]ncc3[N+](=O)[O-])cnc12`, the fold change is -1.64 (inactive).

For the compound `O=C(O)c1[nH]c(=O)[nH]c(=O)c1[N+](=O)[O-]`, the fold change is 1.2 (inactive).

In the case of `COc1ccc(N/C=C(\C#N)C(N)=S)cc1OC`, the fold change was -3.68 (inactive).

For the compound `CCNC(=S)Nc1ccc(Br)cc1`, the fold change was -2.77 (inactive).

On to `c1ccc(-c2nonc2N=Nc2nonc2-c2ccccc2)cc1`, for which the fold change is -1.26 (inactive).

Regarding `O=C1CCCN1c1ccc(NS(=O)(=O)N2CCCCC2)cc1`, the fold change is -1.3 (inactive).

Turning to `O=C(NCCC1=CCCCC1)C(=O)NCc1ccco1`, the fold change is -1.07 (inactive).
